The supplement of paper PMC6555819

Experiments:
Test in all cases: PBM binding z-score (relative to random genomic background probes); higher = stronger binding; sequences stand for … in GC…GCGATTGACAGCGTAGAATGAAGG
[1] = tested on: FXR:RXRa (NR concentration 270 nM, RXRa partner concentration 90 nM)
Method in brief: (§1)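 Probes were double-stranded and carried 34-nt variable regions with direct-repeat seeds, single-nucleotide variants, half-site ablations and random human genomic background sequences, printed on custom Agilent 4×180K protein-binding microarrays. Arrays were incubated 1 h with ligand-free nuclear receptor dimers in PBS pH 7.4, 2% milk, 0.02% Triton X-100, 1 mM DTT, 0.2 mg/mL BSA and 0.4 mg/ml salmon testes DNA. Antibodies against each partner (one per run) detected binding, and scanned fluorescence was regression-normalized. Binding z-scores use the random background probes as reference.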

[2] = tested on: LXRa:RXRa (NR concentration 270 nM, RXRa partner concentration 90 nM)
Method in brief: as §1

[3] = tested on: LXRa homodimer (NR concentration 270 nM)
Method in brief: as §1

[4] = tested on: LXRb:RXRa (NR concentration 270 nM, RXRa partner concentration 90 nM)
Method in brief: as §1

[5] = tested on: LXRb homodimer (NR concentration 270 nM)
Method in brief: as §1

[6] = tested on: PPARa:RXRa (NR concentration 270 nM, RXRa partner concentration 90 nM)
Method in brief: as §1

[7] = tested on: PPARg:RXRa (NR concentration 180 nM, RXRa partner concentration 90 nM)
Method in brief: as §1

[8] = tested on: PPARg:RXRa 270nM:90nM, anti-RXR (NR concentration 270 nM, RXRa partner concentration 90 nM)
Method in brief: as §1

[9] = tested on: PPARg:RXRa 30nM:10nM, anti-RXR (NR concentration 30 nM, RXRa partner concentration 10 nM)
Method in brief: as §1

[10] = tested on: PPARg:RXRa 90nM:30nM, anti-RXR (NR concentration 90 nM, RXRa partner concentration 30 nM)
Method in brief: as §1

| Sequence | PBM binding z-score [1] | PBM binding z-score [2] | PBM binding z-score [3] | PBM binding z-score [4] | PBM binding z-score [5] | PBM binding z-score [6] | PBM binding z-score [7] | PBM binding z-score [8] | PBM binding z-score [9] | PBM binding z-score [10] |
| --- | --- | --- | --- | --- | --- | --- | --- | --- | --- | --- |
| CCAGCCAGGTGAGAAGGTAACTCAGCCTCGATTA | -0.27 | -0.406 | -0.377 | -0.292 | -0.967 | 0.458 | 0.262 | 1.03 | -0.318 | 0.318 |
| CCTACTGGGCCATCAGGTCATTTATATCAACGTT | 1.48 | 1.03 | 1.99 | 1.81 | 0.176 | 2.79 | 2.76 | 3.29 | 1.06 | 2.57 |
| ATATGTAGGTTATCGGGTCATTCAGTTTGCGCAT | 2.98 | 3.41 | 2.11 | 3.16 | 1.34 | 4.62 | 6.73 | 6.32 | 3.96 | 5.64 |
| CGAACGAGGGCATGAGTTGATATCAAATGCCGAT | 0.475 | 0.326 | -0.371 | 0.156 | -0.654 | 1.59 | 1.58 | 1.42 | 0.347 | 0.786 |
| TTACCAAGGTGAAAGGTCGTGGATGCACGCCTTG | 3.68 | 3.62 | -0.0355 | 3.01 | -0.715 | 5.66 | 9.46 | 8.31 | 7.31 | 8.54 |
| TCTCGGAGGACACGCAGGTCAGAGCTTTCCAGAG | 0.587 | 0.453 | -0.198 | 0.321 | -1.1 | 1.22 | -0.00527 | 0.98 | 1.99 | 1.12 |
| AGAACGAGGGCAATGAGATGATAGCACGGGTGGC | 0.277 | 0.121 | -0.31 | -0.282 | -0.486 | 1.02 | 1.58 | 0.593 | 0.201 | 0.528 |
| TCTCGGAGGACACGATAGGTCAGAGCTCGACATC | 1.07 | 1.92 | 0.208 | 0.643 | -0.585 | 1.5 | 0.595 | 1.43 | 2.09 | 1.52 |
| TCTAGTTGGTCAAAGGTCCCACACTCGAAATGCG | 1.07 | 1.18 | 0.135 | 1.26 | 0.288 | 3.33 | 6.7 | 7.21 | 6.42 | 7.55 |
| CCGACTGGGGCACGGTTACCATAACGCACAGCCA | -0.15 | -0.079 | -0.346 | -0.211 | -0.878 | 0.346 | 1.8 | 0.982 | -0.228 | 0.391 |
| GGAACGAGGGCAAGCTGATAGCAGAGTTTGATGG | 0.351 | 0.065 | -0.473 | 0.0396 | -1.04 | 1.37 | 0.979 | 0.733 | -0.285 | 0.3 |
| CAAACTAGGTCACGGTCAAAGTCGGTTTGTGCCA | 5.44 | 4.31 | 1.73 | 3.13 | 0.506 | 5.57 | 9.6 | 7.81 | 5.91 | 7.67 |
| TCATATAGGTAAACAGGAGAAAGTCCGTAAGTTA | 0.871 | 0.628 | -0.02 | 0.291 | -0.116 | 0.987 | 1.23 | 2.26 | 3.93 | 3.07 |
| ATCTCTAGGTAACAAGTTCACTGAAAGAGAGGAC | 1.15 | 1.44 | 1.22 | 1.56 | 0.913 | 2.74 | 2.49 | 2.9 | 1.37 | 2.56 |
| CGAACGAGGGCATGAGTTGATAACAAATGCCGAT | 0.424 | 0.218 | -0.205 | 0.254 | -0.653 | 1.44 | 1.53 | 1.35 | 0.389 | 0.841 |
| GCTATTAGTTAAAAGGGCAACCGAATGATTCTCG | 0.183 | 0.439 | 0.409 | 0.624 | -0.5 | 2.02 | 1.84 | 3.45 | 1.77 | 3.13 |
| GCTCTGAGGACAAGGTCAGAGCTTTGTCCGTAGA | 1.69 | 1.56 | -0.176 | 1.45 | -0.782 | 2.3 | 1.02 | 2.06 | 0.095 | 1.22 |
| CGACCTAGGTCATTGACAGGACAGTGAATAGTAA | 5.8 | 4.01 | 0.717 | 2.75 | 0.226 | 4.18 | 3.67 | 3.24 | 0.782 | 2.01 |
| GCGACTGGGGCAAAGCAGGTTACAATAAGGTTGG | 0.383 | 0.245 | -0.467 | 0.623 | -0.699 | 1.6 | 1.48 | 1.49 | 0.224 | 0.898 |

| Sequence | PBM binding z-score [1] | PBM binding z-score [2] | PBM binding z-score [3] | PBM binding z-score [4] | PBM binding z-score [5] | PBM binding z-score [6] | PBM binding z-score [7] | PBM binding z-score [8] | PBM binding z-score [9] | PBM binding z-score [10] |
| --- | --- | --- | --- | --- | --- | --- | --- | --- | --- | --- |
| TAGCCAAGGTCATGCGGGCCAGTATAGTGTCGGC | 7.03 | 4.97 | 1.17 | 3.87 | 0.499 | 5.58 | 4.64 | 4.84 | 1.61 | 3.73 |
| TCAATGAGGTTATAAGATCAGGGAACGTTGCAAA | 1.62 | 1.48 | -0.0675 | 1.39 | -0.169 | 2.7 | 1.07 | 2.15 | 2.81 | 2.66 |
| ATATGGAGGTTACATCCGGGTCATTCAGGCTATG | 2.99 | 5.32 | 1.94 | 3.8 | 0.764 | 3.79 | 3.01 | 2.85 | 0.871 | 1.91 |
| GGAACGAGGGCAAAGTTGACAGCATCTGTCGACG | 2.02 | 1.27 | -0.425 | 1.25 | -0.409 | 4.78 | 8.22 | 7.66 | 7.72 | 8.34 |
| AGAATGAGGCTAAGATCAGGGAAACAGAATACAT | -0.36 | -0.634 | -0.0824 | -0.157 | -0.737 | -0.0265 | 0.645 | 0.202 | 0.113 | 0.138 |
| CTCGAAAGGTCGTGCTCAGCTGAGTATACCAAAC | 4.95 | 3.96 | -0.247 | 3.26 | 0.329 | 4.67 | 2.52 | 3.89 | 0.929 | 2.38 |
| CTCCCAAGGTGAACAAGGTCGTTGATTACTATTC | 1.08 | 1.47 | 0.177 | 1.84 | -0.42 | 2.36 | 0.575 | 1.07 | 0.0592 | 0.823 |
| CCAGACAGGTGATAAGGTAACTCAGCCTCGATTA | 0.336 | 0.0665 | -0.0911 | 0.157 | -0.187 | 0.51 | 0.555 | 0.114 | 0.063 | 0.191 |
| CCGATTAGGTTATGGGGCATTCAGGCAACGGTGA | 0.472 | 0.574 | -0.0892 | 0.58 | -0.609 | 1.58 | 2.14 | 3.35 | 1.63 | 2.83 |
| CCGAGTACGTTATGGGGCATTCAGGCAACGGTGA | -0.345 | -0.442 | -0.712 | -0.213 | -0.602 | -0.079 | 0.408 | -0.152 | -0.465 | -0.83 |
| GCTATTAGTTGAAAGAGCAACCGAATGATTCTCG | -0.368 | -0.335 | -0.0598 | -0.509 | -0.535 | 0.321 | 0.704 | 1.95 | 0.137 | 1.51 |
| TCATATAGGTAATACAGGTGAATGTCGGCATCTA | 1.12 | 1.39 | 0.495 | 0.986 | 0.337 | 1.84 | 1.73 | 2.58 | 4.19 | 3.28 |
| ACTTACGGGTCAACGAGGTTATCGCACGCGTATA | 7.3 | 5.42 | 1.07 | 4.36 | 1.13 | 5.83 | 5.87 | 5.69 | 2.32 | 4.5 |
| CATACAGGGTCAGGTAGGCCAGAGTAGGGACGGC | 4 | 2.92 | -0.133 | 2.21 | 0.723 | 4.2 | 3.15 | 2.92 | 0.655 | 2.16 |
| TAGACAGGGTCAAAGGCCAGAGTACGAATGTCGA | 7.27 | 4.51 | -0.0175 | 3.89 | 0.611 | 5.99 | 7.49 | 6.93 | 4.3 | 6.42 |
| AGAATGAGGTTAAGGTCAGGGAAACAGAATACAT | 5.36 | 4.12 | 0.675 | 3.93 | 0.526 | 5.21 | 5.25 | 5.04 | 2.44 | 4.29 |
| CAAACTAGGTAACAGAGGTCAAAGTCCGTGCGTA | 5.29 | 6.1 | 7.34 | 5.38 | 1.74 | 5.84 | 6.67 | 6.35 | 3.97 | 5.74 |
| TCTGCTAGGTCAGTTGGTCTGCTAACGAGCTGCC | 0.643 | 0.261 | -0.897 | -0.119 | 0.334 | 0.9 | -0.466 | 1.02 | 0.751 | 1.14 |
| TTACCAAGGTGAAAGGTCCTTGATGCACGCCTTG | 1.03 | 1.02 | -0.388 | 1.06 | -1.03 | 3.88 | 5.66 | 6.39 | 4.88 | 6.09 |
